According to PubChem BioAssay (NCATS):
Where “and” joins values, the source holds several entries; their conditions need not be identical. Equal entries are not always repeated. Results filed as inconclusive are left out. Where a call stands in place of a potency, no number is given. A structure can be active in one record and inactive in another. Calls of active or inactive are those of the source. The call rests on the fitted dose curve; in most records, active means well fitted curve in the direction sought with a large enough effect; inconclusive means small, poorly fitted or top-dose-only effect, or another doubt; inactive means no such curve, though single readings can be large; an effect the other way counts as inactive or inconclusive.

Experiments:
[1] = target: Single-stranded DNA cytosine deaminase (Homo sapiens) (UniProt Q9GZX7); assay: Validation qHTS assay for inhibitors of Activation Induced Cytidine Deaminase (AID): AID signal (AID 1347429); further: potency means the concentration at half of the fitted maximal effect
Single-stranded DNA cytosine deaminase (Homo sapiens), sequence (Q9GZX7 whole entry, looked up): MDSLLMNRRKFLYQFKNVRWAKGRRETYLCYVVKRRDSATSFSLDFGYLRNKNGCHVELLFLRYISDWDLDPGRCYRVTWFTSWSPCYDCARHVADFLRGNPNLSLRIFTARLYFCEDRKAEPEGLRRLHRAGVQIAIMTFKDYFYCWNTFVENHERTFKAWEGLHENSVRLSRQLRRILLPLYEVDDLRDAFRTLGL
Method in brief: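 AID and UDG were combined and compounds added at final up to 114 uM, then DJC20/DJC23 FRET substrate was added for 4 hr at room temperature. NaOH was then added for 30 min before fluorescence was read at 540/590 nm.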

[2] = Primary qHTS for inhibitors of La Crosse Virus (LACV) - induced cell death in SH-SY5Y cells (AID 1508616); further: potency means the concentration at half of the fitted maximal effect
Method in brief: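 Luminescent ATP readout (ATPLite 1step, 5 min room temperature) measured rescue from LACV-induced death after 6 days of infection at 0.01 MOI; normalized to infected DMSO wells and uninfected DMSO wells.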

[3] = Primary qHTS for small molecule stabilizers of the endoplasmic reticulum resident proteome: Secreted ER Calcium Modulated Protein (SERCaMP) assay (AID 1508630)
Method in brief: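 GLuc-SERCaMP-expressing SH-SY5Y cells, pretreated 16 h with compound, are challenged with thapsigargin to empty ER calcium stores; after 4 h, coelenterazine is added directly to the medium and luminescence is imaged.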

[4] = target: Calcium and integrin-binding protein 1 (Homo sapiens) (UniProt Q99828); assay: Validation qHTS for Identification of Calcium Integrin Binding protein 1 (CIB1) Competitor (AID 1508618)
Calcium and integrin-binding protein 1 (Homo sapiens), sequence (Q99828 whole entry, looked up): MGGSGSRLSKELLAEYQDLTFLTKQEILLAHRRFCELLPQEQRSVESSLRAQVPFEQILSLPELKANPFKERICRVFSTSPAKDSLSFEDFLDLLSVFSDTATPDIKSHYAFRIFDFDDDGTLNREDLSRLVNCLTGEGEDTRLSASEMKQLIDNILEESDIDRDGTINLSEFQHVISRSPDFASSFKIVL
Method in brief: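 In this qHTS validation, the LOPAC set (up to 114 uM) was tested for blocking CIB1 binding to a fluorescein-tagged alphaIIb peptide, with FP detection at 480/540 nm.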

Papain (Carica papaya) = Papain (Carica papaya) (UniProt P00784); assay: Primary qHTS assay for inhibitors of the protease papain (AID 1645873);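 further: papain turnover of Z-FR-AMC read as the AMC fluorescence gain over 10 min; series mostly up to about 50 µM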
Papain (Carica papaya), sequence (P00784 whole entry, looked up): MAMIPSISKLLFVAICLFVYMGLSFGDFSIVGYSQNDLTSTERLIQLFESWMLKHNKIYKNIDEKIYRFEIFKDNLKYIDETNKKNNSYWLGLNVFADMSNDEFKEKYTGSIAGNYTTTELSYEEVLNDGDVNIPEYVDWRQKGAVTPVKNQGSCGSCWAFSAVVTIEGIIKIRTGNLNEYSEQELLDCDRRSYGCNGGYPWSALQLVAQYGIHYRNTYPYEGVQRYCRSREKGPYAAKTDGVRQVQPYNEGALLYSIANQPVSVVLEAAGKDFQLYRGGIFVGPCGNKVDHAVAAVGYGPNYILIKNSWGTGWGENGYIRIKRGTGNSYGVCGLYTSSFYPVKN

[5] = Counterscreen qHTS for small molecule stabilizers of the endoplasmic reticulum resident proteome: GLuc-NoTag assay (AID 1508627);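 further: SH-SY5Y cells given compound then 100 nM thapsigargin to empty ER calcium; series mostly up to about 76 µM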
Method in brief: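 SH-SY5Y cells stably expressing constitutively secreted GLuc (no SERCaMP tag) were pre-incubated 5 h, treated with compound for 19 h, then 100 nM thapsigargin for 4 h at 37C; medium GLuc read by coelenterazine luminescence.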

[6] = Confirmatory qHTS for small molecule stabilizers of the endoplasmic reticulum resident proteome: Secreted ER Calcium Modulated Protein (SERCaMP) assay (AID 1508628); further: nearly all actives have a fitted effect of over 40% in size; further: potency means the concentration at half of the fitted maximal effect
Method in brief: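 We seeded SH-SY5Y-GLuc-SERCaMP cells, added compounds (three concentrations in the primary run, eleven up to 76.6 uM in confirmation), incubated 16 h, depleted ER calcium with thapsigargin, and read luciferase 4 h later.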

SMILES	Potency [1]	Potency [2]	Potency [3]	outcome [4]	Potency (Papain (Carica papaya))	Potency [5]	Potency [6]
CCCCCC(O)c1cccc(OCc2ccc3ccccc3n2)c1 (stereo not drawn)	inactive	inactive	inactive	–	–	–	–
O=C(O)CC[C@@H](C(=O)O)N1C(=O)c2ccccc2C1=O	inactive	inactive	–	inactive	inactive	–	–
OCC1O[C@H]([S-])[C@H](O)[C@@H](O)[C@@H]1O.[Au+] (stereo partly drawn)	12.6 µM (active)	inactive	inactive	–	–	–	–
O=C(/C=C/c1ccc(O)c(O)c1)OCCc1ccccc1	inactive	0.631 µM (active)	–	–	inactive	inactive	inactive and 4.47 µM (active)
CCCCCCCCCCCCCCCC(=O)OC(CC(=O)O)C[N+](C)(C)C (stereo not drawn)	inactive	inactive	inactive	–	inactive	–	–
C[N+](C)(CCCCCC[N+](C)(C)CCCN1C(=O)c2cccc3cccc(c23)C1=O)CCCN1C(=O)c2cccc3cccc(c23)C1=O	1.41 µM (active)	inactive	inactive	–	–	–	–
CCN(CC)c1ncnc2c1ncn2[C@@H]1O[C@H](COP(=O)(O)OP(=O)(O)C(Br)(Br)P(=O)(O)O)[C@@H](O)[C@H]1O	inactive	inactive	inactive	–	inactive	–	–
C[C@@H](CN1CCC(Cc2ccccc2)CC1)[C@@H](O)c1ccc(O)cc1	inactive	inactive	inactive	–	inactive	–	–
O=[N+]([O-])c1ccc(CSc2ncnc3c2ncn3[C@@H]2O[C@H](CO)[C@@H](O)[C@H]2O)cc1	inactive	inactive	inactive	–	inactive	–	–
NCCNC(=O)c1ncsc1-c1cccc(F)c1	inactive	inactive	inactive	–	–	–	–
O=C(c1ccc(OCCCc2cnc[nH]2)cc1)C1CC1	inactive	inactive	–	inactive	inactive	–	–
c1ccc(-c2ccccn2)nc1	inactive	inactive	inactive	–	inactive	–	–
CN1[C@@H](CC(=O)c2ccccc2)CCC[C@H]1C[C@H](O)c1ccccc1	inactive	inactive	–	–	inactive	inactive	–
CC(C)CC(NP(=O)(O)O[C@@H]1O[C@@H](C)[C@H](O)[C@@H](O)[C@H]1O)C(=O)NC(Cc1c[nH]c2ccccc12)C(=O)O (stereo partly drawn)	inactive	inactive	–	inactive	inactive	–	–
N#C/C(=C\c1c[nH]c2ccccc12)C(=O)c1ccc(O)c(O)c1	inactive	inactive	–	–	–	inactive	12.6 µM (active)
CCCCCCCCc1ccc(-c2ccc(C(=O)O)cc2)cc1	inactive	inactive	inactive	–	inactive	–	–
CN1CCc2ccccc2Cc2[nH]c3ccccc3c2CC1	inactive	inactive	inactive	–	inactive	–	–
COc1cc(SC)ccc1C(=O)N1CCC(Cc2ccccc2)CC1	inactive	inactive	inactive	–	inactive	–	–
CC(C)NC[C@H](O)COc1cccc2[nH]ccc12	inactive	inactive	–	inactive	inactive	–	–
